The list shows a part of the results. Activity calls are given as the source filed them.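 Rule for the calls, unless noted: active = mean inhibition above about 50% in the one-dose retest (limit read from the data); inactive = the rest.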

22 molecules from PubChem BioAssay can be followed below.

Test [1] has as its target Sentrin-specific protease 8 (Homo sapiens) (UniProt Q96LD8). The experiment in a line: human SENP8 peptidase blockers, hit retest – biochemical, luminescence, single concentration, confirmation (AID 488912;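 active = mean inhibition across replicates above about 50%, limit read from the data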). Particulars: Recombinant SENP8, Z-RLRGG-aminoluciferin luminescence, 60 min; at 12.5 µM; stronger effect = higher value.
For test [2], the target named is Sentrin-specific protease 6 (Homo sapiens) (UniProt Q9GZR1). The experiment in a line: inhibition of human SENP6 catalytic domain – biochemical, luminescence, single concentration, confirmation (AID 488915). Particulars: recombinant SENP6, Z-RLRGG-aminoluciferin luminescence; at 12.5 µM; stronger effect = higher value.
The target of test [3] is Sentrin-specific protease 7 (Homo sapiens) (UniProt Q9BQF6). The test is described as follows: human SENP7 peptidase blockers, hit retest – biochemical, luminescence, single concentration, confirmation (AID 488917). Conditions: recombinant SENP7, Z-RLRGG-aminoluciferin luminescence, 40 min; at 12.5 µM; stronger effect = higher value.
For the next test, the target named is Caspase-3 (Homo sapiens) (UniProt P42574). The test is described as follows: human caspase-3 activity blockade, out-of-family – biochemical, single concentration, selectivity assay for SENP inhibitor project, confirmation (AID 488918;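 active = mean inhibition above about 50%, limit read from the data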;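 note: plate controls were enzyme with DMSO for no effect and wells without caspase-3 for full effect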). Particulars: purified caspase-3, Z-DEVD-aminoluciferin luminescence, 60 min; at 12.5 µM; stronger effect = higher value.
Test [4] in a line: Ultra-Glo luciferase signal interference – biochemical, single concentration, SENP8 reaction pre-completed, artefact control for SENP inhibitor project, confirmation (AID 488919;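 active = mean inhibition above about 50% when retested at one dose, limit read from the data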;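 note: plate controls were DMSO wells with completed reaction for no effect and substrate without enzyme for full effect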). Particulars: Pre-incubated SENP8/Z-RLRGG-aminoluciferin, luciferase luminescence interference; at 12.5 µM; stronger effect = higher value.
A short description of test [5]: PERK-eIF2a-CHOP pathway stimulators, retested – cell-based, CHO-CHOP luciferase reporter, single concentration, confirmation (AID 463112; in the data active = activation above about 33%;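 note: 0% = DMSO wells and 100% = tunicamycin 10 µg/mL wells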). Conditions: CHO-CHOP cells, CHOP-luciferase reporter luminescence; at 10 µM; stronger effect = higher value; percent of tunicamycin response, DMSO as zero. (In a reporter assay the amount or activity of a reporter protein is the signal.)
Test [6] is described as follows: HIF-2a driven luciferase blockers, single dose – luminescence, 786-0 RCC cells, confirmation (AID 651580;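 active = mean inhibition across four replicates of at least 40 percent at the single tested concentration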). Particulars: HIF-2a luciferase reporter luminescence, overnight, at 18.8 µM, stronger effect = higher value.
The nature of test [7]: HIF-1a luciferase reporter signal reduction – MiaPaCa-2 cells, single concentration, counter-screen for HIF-2a inhibitor project, confirmation (AID 651589;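 active = mean inhibition of the reporter signal across four replicates at the single tested dose of 50% or more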). Particulars: MiaPaCa-2 HIF-1a luciferase reporter, desferoxamine, overnight; at 18.8 µM; stronger effect = higher value.
The nature of test [8]: Brca1-Bard1 BiLC signal decrease – luminescence, single concentration, counter-screen for Mdm2/MdmX interaction inhibitor project, confirmation (AID 504668; call rule not given here). Particulars: Brca1/Bard1 bimolecular luciferase complementation counterscreen, at 8 µM, stronger effect = higher value. (Counterscreens check selectivity or assay interference.)
Test [9] can be described thus: NF-kB reporter suppression in CF airway cells – cell-based, GFP fluorescence, single concentration, confirmation (AID 602472; in the data active = inhibition above about 40%;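 note: stimulus PAF is a Pseudomonas aeruginosa filtrate and not platelet activating factor; plate controls were DMSO wells with stimulus for no effect and unstimulated DMSO wells for full effect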). Particulars: KKLEB CF airway cells, PAF-induced NF-kB-GFP fluorescence, overnight; at 5 µM; stronger effect = higher value.
Test [10] has as its target Tumor necrosis factor receptor superfamily member 10B (Homo sapiens) (UniProt O14763). The experiment in a line: viability loss of caspase-8 NB7 cells with TRAIL – with/without TRAIL, luminescence panel, confirmation (AID 651596; in the data active = activity above about 50%). Particulars: NB7 neuroblastoma + caspase-8, TRAIL sensitization, NB7 Caspase-8, with TRAIL, mean of runs, at 10 µM, stronger effect = higher value.
Assay in test [11]: as above
Particulars: NB7 neuroblastoma + caspase-8, without TRAIL, NB7 Caspase-8, without TRAIL, mean of runs, at 10 µM.

Chain of Caspase-3 (Homo sapiens) (P42574 28-227 limits assumed): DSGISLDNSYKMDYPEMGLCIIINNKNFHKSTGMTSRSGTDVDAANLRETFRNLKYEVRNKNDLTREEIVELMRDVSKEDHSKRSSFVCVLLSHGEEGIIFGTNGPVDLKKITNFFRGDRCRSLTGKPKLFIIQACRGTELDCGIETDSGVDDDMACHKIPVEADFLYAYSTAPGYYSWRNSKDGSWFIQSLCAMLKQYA
Chain of Sentrin-specific protease 6 (Homo sapiens) (Q9GZR1 628-1112 limits assumed): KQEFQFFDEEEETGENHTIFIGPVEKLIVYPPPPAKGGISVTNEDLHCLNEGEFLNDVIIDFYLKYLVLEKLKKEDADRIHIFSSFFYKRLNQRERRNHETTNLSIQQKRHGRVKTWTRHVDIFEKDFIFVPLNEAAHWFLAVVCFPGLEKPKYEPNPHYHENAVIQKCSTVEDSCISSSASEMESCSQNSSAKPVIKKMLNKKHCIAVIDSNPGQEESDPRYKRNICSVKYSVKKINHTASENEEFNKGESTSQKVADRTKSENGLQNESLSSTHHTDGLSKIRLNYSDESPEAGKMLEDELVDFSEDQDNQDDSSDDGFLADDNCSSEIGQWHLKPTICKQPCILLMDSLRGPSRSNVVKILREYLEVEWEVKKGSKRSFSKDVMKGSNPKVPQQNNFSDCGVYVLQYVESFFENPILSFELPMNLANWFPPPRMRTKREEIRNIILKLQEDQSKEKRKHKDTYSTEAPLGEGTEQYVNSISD
Chain of Sentrin-specific protease 7 (Homo sapiens) (Q9BQF6 706-1050 limits assumed): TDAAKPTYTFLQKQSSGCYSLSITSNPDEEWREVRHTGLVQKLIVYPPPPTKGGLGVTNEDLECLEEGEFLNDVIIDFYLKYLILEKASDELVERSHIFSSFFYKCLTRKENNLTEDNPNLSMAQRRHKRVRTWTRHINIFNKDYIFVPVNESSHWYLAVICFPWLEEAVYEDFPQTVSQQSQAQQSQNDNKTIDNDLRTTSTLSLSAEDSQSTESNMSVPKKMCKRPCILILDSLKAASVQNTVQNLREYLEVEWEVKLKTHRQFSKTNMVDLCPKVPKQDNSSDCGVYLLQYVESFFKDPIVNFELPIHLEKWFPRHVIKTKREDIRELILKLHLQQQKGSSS
Chain of Sentrin-specific protease 8 (Homo sapiens) (Q96LD8 whole entry, looked up, the tested form may be a part): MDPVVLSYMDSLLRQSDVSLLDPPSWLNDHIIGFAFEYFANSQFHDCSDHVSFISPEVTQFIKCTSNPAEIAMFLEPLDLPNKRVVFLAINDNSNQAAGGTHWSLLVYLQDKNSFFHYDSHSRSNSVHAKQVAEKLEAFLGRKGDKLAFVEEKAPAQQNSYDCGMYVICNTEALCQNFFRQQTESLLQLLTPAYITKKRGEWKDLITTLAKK
Chain of Tumor necrosis factor receptor superfamily member 10B (Homo sapiens) (O14763 whole entry, looked up): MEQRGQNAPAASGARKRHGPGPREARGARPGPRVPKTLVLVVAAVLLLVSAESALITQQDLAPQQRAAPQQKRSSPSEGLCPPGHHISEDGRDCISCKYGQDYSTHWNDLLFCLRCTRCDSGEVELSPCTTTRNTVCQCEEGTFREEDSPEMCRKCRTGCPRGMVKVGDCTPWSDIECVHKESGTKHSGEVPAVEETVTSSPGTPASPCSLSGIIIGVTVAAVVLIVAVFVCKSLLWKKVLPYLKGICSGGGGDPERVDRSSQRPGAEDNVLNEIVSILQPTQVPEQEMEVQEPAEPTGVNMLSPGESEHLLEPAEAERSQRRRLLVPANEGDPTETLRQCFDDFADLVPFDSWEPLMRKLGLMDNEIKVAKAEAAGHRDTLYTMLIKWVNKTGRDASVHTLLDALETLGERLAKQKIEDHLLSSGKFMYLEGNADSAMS

Broadly, the inhibition is the change of the read-out against control, counted positive when it falls. For `Cc1cccc(NS(=O)(=O)c2cccc(C(=O)NNC(=O)c3ccccc3O)c2)c1`, the inhibition was 26.9% (inactive) in [1]; 54.5% (active) in test [2]; 75.5% (active) in test [3]; 56.8% (active) with Caspase-3 (Homo sapiens); 49.9% (inactive) in test [4].
On the same counts, the results for `O=C(Nc1ccccc1)c1ccc2c(c1)OCO2` are 10.6% (inactive), 74.3% (active), 93.9% (active), 88.9% (active) and 54.8% (active).
Turning to `O=C(/C(=C/c1cccc(Cl)c1)c1nc2ccccc2[nH]1)c1ccccc1`, in [5], the activation is 115% (active). Besides, the inhibition in test [6] was 26.3% (inactive); in test [7] it was 105% (active).
`Cc1cccc(NC(=O)c2ccc3ccccc3n2)n1`: the inhibition in [1] is 76.6% (active); in test [2], 76.1% (active); in test [3], 93.6% (active); in the test with Caspase-3 (Homo sapiens) it was 65.2% (active); in test [4], 51.2% (active).
The matching figures for `COc1ccc(NC(=O)Nc2cccc3cccnc23)cc1`: 86.4% (active), 85.6% (active), 97.2% (active), 70.7% (active) and 78.5% (active).
The matching figures for `O=C(/C=C/c1ccco1)Nc1ccc(Oc2ccccc2)cc1`: 51% (active), 64.2% (active), 89.4% (active), 40.7% (inactive) and 38.3% (inactive).
Take `O=C(Nc1ccc(C2CC2(Cl)Cl)cc1)c1cccc([N+](=O)[O-])c1` (centres undefined): the inhibition in [1] is 57.6% (active); in [2] it was 60.1% (active); in test [3] it was 87.5% (active); with Caspase-3 (Homo sapiens), 36.1% (inactive); in [4], 29.5% (inactive).
The matching figures for `O=C(c1ccc(CSc2ccccc2)cc1)N1CCCCCC1`: 57.5% (active), 57% (active), 80% (active), 54.3% (active) and 65.5% (active).
Consider `O=c1c2ccccc2ncn1/N=C/c1ccccc1`, for which the inhibition was 2.5% (inactive) in test [1]; 80.2% (active) in test [2]; 97% (active) in [3]; 86.6% (active) in the test with Caspase-3 (Homo sapiens); 69% (active) in test [4].
For `O=C(OCC(=O)N1CCN(c2ccccc2)CC1)c1ccc([N+](=O)[O-])s1`, the inhibition in test [1] was 64.2% (active); in test [2] it was 80.9% (active); in [3], 25.4% (inactive); in the test with Caspase-3 (Homo sapiens) it was 8.3% (inactive); in test [4], -3.3% (inactive).
The matching figures for `Cc1ccn2cc(-c3nonc3C)cc2c1`: 47.6% (inactive), 77% (active), 95.7% (active), 73.7% (active) and 33% (inactive).
Take `O=C(CCl)Nc1cccc(CP(=O)(c2ccccc2)c2ccccc2)c1`: the activation in [5] was 34% (active). Moreover, the inhibition was 27.6% (active) in test [8], -20.6% (inactive) in test [9], 22.9% (inactive) in test [6] and 51.3% (active) in [7].
In the case of `COc1cccc(OCC(O)CNC(=O)c2oc3c(C)c(C)ccc3c2C)c1` (centres undefined), the inhibition in test [1] is 5.2% (inactive); in test [2], -1.7% (inactive); in test [3] it was -2.1% (inactive); with Caspase-3 (Homo sapiens), -3.9% (inactive); in test [4], -0.9% (inactive).
Take `Cc1cc(C)nc(S/C=C/C(=O)c2ccccc2)n1`: the activation in test [5] is 83.4% (active). Also, the inhibition in [6] is 58.6% (active); in [7], 98.9% (active).
Turning to `CCCCOc1ccc(-c2nnc(-c3ccco3)o2)cc1`, the inhibition in test [1] is 37.7% (inactive); in test [2], 44.6% (inactive); in test [3], 41.1% (inactive); with Caspase-3 (Homo sapiens) it was 12.6% (inactive); in [4] it was 2% (inactive).
The matching figures for `CCOC(=O)c1cnc2[nH]c3ccccc3n2c1=O`: 30.1% (inactive), 79% (active), 96.4% (active), 94.2% (active) and 65.2% (active).
As to `CC(=O)Oc1ccc2c(=O)oc(-c3ccc([N+](=O)[O-])cc3)nc2c1`, the inhibition in [1] was -6.1% (inactive); in test [2] it was -1.5% (inactive); in test [3], -2.9% (inactive); with Caspase-3 (Homo sapiens) it was -2.9% (inactive); in [4], -4.7% (inactive).
Regarding `CCOC(=O)c1c(NC(=O)CCl)sc(C(=O)N(CC)CC)c1C`, in test [5], the activation is 27% (inactive). Further, the activity was determined as 95.3% in test [10] and 93.8% in test [11].
On to `CCCCSc1nnc(-c2ccc(C)cc2)o1`, for which the inhibition in [1] was 19.5% (inactive); in test [2], 60.5% (active); in [3], 85.3% (active); with Caspase-3 (Homo sapiens), 55% (active); in test [4], 23.2% (inactive).
The matching figures for `Nc1[nH][nH]c(=O)c1N=Nc1ccc2c(c1)OCO2`: 41.3% (inactive), 39.2% (inactive), 67.3% (active), 74% (active) and 12% (inactive).
On the same counts, the results for `Fc1ccc(COc2ccc(-c3nnco3)cc2)cc1` are 29% (inactive), 60.4% (active), 85.8% (active), 67.9% (active) and 65.6% (active).
Consider `O=C(Nc1cccc([N+](=O)[O-])c1)c1ccc2c(c1)OCO2`, for which the inhibition in test [1] is 29.3% (inactive); in [2] it was 38.2% (inactive); in [3], 88% (active); in the test with Caspase-3 (Homo sapiens), 65.1% (active); in test [4], 9.5% (inactive).
